The list is not random: actives were taken first. Their share in the collection is about 2.8%.
PAFAH1B3 inh: blocks human PAF acetylhydrolase 1B catalytic subunit 3 | AID 492972 | recombinant PAFAH1B3, FP-rhodamine probe, fluorescence polarization | inhibition, % at 3.39 µM | hit rate 0.28% among 340,000;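 active = inhibition above the screen-wide average of all tested compounds plus 3 SD, cut at about 25% in these data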;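 note: 0% = enzyme with DMSO only and 100% = wells lacking PAFAH1B3 protein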
Target sequence (Q15102 whole entry, looked up): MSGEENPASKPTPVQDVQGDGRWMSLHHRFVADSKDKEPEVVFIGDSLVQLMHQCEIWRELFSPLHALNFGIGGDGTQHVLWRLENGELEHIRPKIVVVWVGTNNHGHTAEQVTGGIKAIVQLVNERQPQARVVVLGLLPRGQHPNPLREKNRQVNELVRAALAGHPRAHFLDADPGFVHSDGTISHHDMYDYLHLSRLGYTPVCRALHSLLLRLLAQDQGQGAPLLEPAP
PAFAH2 FP inh: inhibitors of human PAFAH2; Q99487; recombinant PAFAH2, FP-rhodamine activity probe, fluorescence polarization; inhibition, % at 3.39 µM; hit rate 0.99% among 340,000;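 active = inhibition above the mean over all tested compounds plus 3 SD, cut at about 30% in these data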;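 note: inhibitors block probe labeling of enzyme so polarization drops; 0% = enzyme with DMSO and 100% = wells lacking PAFAH2 protein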
PME-1 primary: PME-1 (human) inhibition; Q9Y570; recombinant PME-1, FP-Rh probe fluorescence polarization; inhibition, % at 5.9 µM; hit rate 0.53% among 320,000; AID 2130;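 active = inhibition above the campaign mean of all compounds plus 3 SD, cut at about 26% in these data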;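 note: competitive labeling of PME-1 active site by serine hydrolase directed probe; 0% = PME-1 with DMSO and 100% = wells lacking PME-1 enzyme; inhibitors block probe labeling so polarization falls and inhibition rises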
Fam108B inh: counter-screen for RBBP9 inhibitors: inhibitors of mouse Fam108B; recombinant Fam108B, FP-Rh probe fluorescence polarization; hit rate 0.33% among 300,000; inhibition, % at 9.51 µM;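 active = inhibition above the screen mean inhibition plus 3 SD, computed separately per campaign, cut at about 18% in these data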;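 note: inhibitors lower polarization as less probe binds the enzyme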
PAFAH1B2 FP inh: blocks human PAF acetylhydrolase 1b catalytic subunit 2. P68402. recombinant PAFAH1B2, FP-rhodamine activity probe, fluorescence polarization. inhibition, % at 3.39 µM. hit rate 1.2% among 340,000. AID 492953;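 active = inhibition above the mean of all tested compounds plus 3 SD, cut at about 24% in these data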;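 note: 0% = enzyme with DMSO and 100% = wells lacking PAFAH1B2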
Target sequence (P68402 whole entry, looked up): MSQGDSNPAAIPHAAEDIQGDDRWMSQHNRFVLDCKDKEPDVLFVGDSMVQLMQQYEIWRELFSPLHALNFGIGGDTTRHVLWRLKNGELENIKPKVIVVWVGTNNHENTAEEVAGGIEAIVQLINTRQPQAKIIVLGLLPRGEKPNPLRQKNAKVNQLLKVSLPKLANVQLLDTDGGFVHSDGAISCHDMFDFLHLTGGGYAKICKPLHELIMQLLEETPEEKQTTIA
pPAFAH FP inh: inhibitors of human plasma PAF acetylhydrolase (pPAFAH); Q13093; recombinant pPAFAH, FP-rhodamine probe fluorescence polarization; inhibition, % at 3.39 µM; hit rate 1.5% among 330,000; AID 463082;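 active = inhibition above the mean inhibition across the screen plus 3 SD, cut at about 25% in these data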;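 note: inhibitors block binding of the rhodamine activity-based probe so polarization drops; 0% = enzyme with DMSO and 100% = wells lacking pPAFAH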
Starred values were filed as active, the others as inactive; x = not tested or not shown.

SMILES | PAFAH1B3 inh | PAFAH2 FP inh | PME-1 primary | Fam108B inh | PAFAH1B2 FP inh | pPAFAH FP inh
O=C(O)C1(c2ccccc2)CCN(S(=O)(=O)c2ccc(F)c(F)c2)CC1 | 4.8 | -9.7 | -2.6 | -1.2 | 27.2* | -2.2
C[C@@H]1COC(=O)[C@H](CC(=O)OC(C)(C)C)C/C=C\C[C@@H](CC(=O)NCCO)C(=O)N1 | -6.3 | 4.7 | x | x | 1.6 | -7.1
Cc1[nH]nc(C(F)(F)F)c1N=NN1CCOCC1 | 2.8 | 4.9 | x | x | 0.8 | x
CC(NC(=O)CNC(=O)C1O[C@@H]2OC(C)(C)O[C@@H]2[C@H]2OC(C)(C)O[C@@H]12)C(=O)O (some centres undefined) | 1.7 | -5.9 | -2.7 | -3.9 | -1.3 | 3.3
CCOc1ncccc1C(=O)Nc1ccc2c(c1)OCO2 | 6.5 | 7.8 | 0.0 | 5.0 | 5.7 | 2.6
O=C(NNC(=O)C12CC3CC(CC(C3)C1)C2)c1cccc([N+](=O)[O-])c1 | 5.6 | 1.3 | -3.3 | 1.2 | 30.5* | 5.9
Clc1ccccc1C1Nc2cccc3cccc(c23)N1 | 9.0 | 7.4 | 12.0 | 5.9 | -0.3 | 12.0
COc1cc2c(cc1OC)C(c1cc(Br)ccc1F)N(C(=O)CCl)CC2 (centres undefined) | 1.2 | 14.9 | 31.2* | -4.9 | 6.2 | 0.6
Cc1c(C)c(C)c(C(=O)c2ccc(NC(=O)c3ccccc3C(=O)O)cc2)c(C)c1C | 141.1* | 166.9* | -3.0 | 4.0 | 108.5* | -0.6
O=C(O)CSc1cc(NS(=O)(=O)c2cccc([N+](=O)[O-])c2)c2ccccc2c1O | 49.3* | 27.7 | x | x | 27.6* | x
Nc1ccc(N=Nc2ccccc2)c(N)n1 | 8.8 | 0.7 | 5.2 | 2.6 | -0.6 | 1.8
N#Cc1cccc(NC(=O)COC(=O)c2ccc[n+]([O-])c2)c1 | 0.8 | 13.6 | x | x | -4.0 | 2.4
N#Cc1c(N)[nH]c2ccc(Sc3ccccc3)cc12 | 13.9 | 7.2 | x | x | 35.1* | x
NC1=C(Cl)C(=O)c2ccc(S(N)(=O)=O)cc2C1=O | 68.6* | 48.3* | x | x | 24.7* | x
O=C(c1ccc(Cl)cc1)N1CCC2CC1c1cc(-c3ccccc3)ccc12 (centres undefined) | 6.8 | -5.8 | x | x | 0.9 | x
COc1ccc(C)cc1NC(=O)c1nn(-c2ccccc2)cc1OC | 0.2 | -5.8 | -19.6 | -17.2 | 0.7 | -11.3
CC(=O)Nc1ccc(Nc2nc3ccccc3nc2NS(=O)(=O)c2ccc(Cl)c([N+](=O)[O-])c2)cc1 | 31.4* | 52.0* | x | x | 23.5 | x
Cc1ccc(S(=O)(=O)N2[C@@H](c3cccc(Cl)c3)C(C(=O)O)=CC[C@H]2c2cccs2)cc1 | 7.0 | 7.3 | -1.5 | -0.8 | 26.7* | -4.0
Cc1sc2c(c1C)C(=O)/C(=C\Nc1ccncc1)S(=O)(=O)N2C | -1.8 | -2.7 | -2.9 | 0.1 | 0.9 | 0.6
O=C(Nc1nc2cc3c(cc2s1)OCO3)C1CC1 | 7.2 | 7.9 | 0.1 | 1.2 | 5.4 | 3.6
O=C(COC(=O)c1sc2ccccc2c1Cl)NC1CCCCC1 | 0.3 | -7.8 | -2.3 | -0.9 | 0.4 | 30.8*
CCOC(=O)c1cc(C)sc1NC(=O)CN1CCN(C(=O)c2ccco2)CC1 | 5.3 | 4.4 | -3.0 | -9.6 | 0.6 | 26.2*
CCN(C(=O)c1ccc(NC(=O)Cc2ccccc2)cc1)c1ccccc1 | 9.1 | 0.7 | x | x | 25.7* | x
COC/C=C/C1=CC2=CC(=O)C(C)(OC(=O)c3cccs3)C(=O)C2=CO1 (centres undefined) | x | x | -2.2 | 3.4 | x | 13.4
CC(=O)NC(=S)Nc1ccc(-c2nc3ccc(C)cc3s2)cc1 | 4.4 | -0.8 | 0.3 | -5.1 | -9.0 | -2.8
SMILES | PAFAH1B3 inh | PAFAH2 FP inh | PME-1 primary | Fam108B inh | PAFAH1B2 FP inh | pPAFAH FP inh
CCCCOC(=O)c1ccc(S(N)(=O)=O)o1 | 5.8 | 3.5 | 1.3 | -0.4 | 4.7 | 4.4
O=C(Cc1ccccc1)Nc1ccc(N2CCCC2)cc1 | 2.4 | 4.7 | -7.8 | -0.6 | -4.3 | 33.4*
CCc1ccc(C(=O)OCC(=O)NC2CCCC2)cc1 | 5.7 | 81.9* | 1.2 | -5.3 | 0.4 | 30.3*
Cc1ccc(S(=O)(=O)Nc2ccc(O)c(Sc3ncn[nH]3)c2)cc1 | 8.8 | 8.2 | 3.1 | -2.6 | 8.0 | 0.4
O=C(CCCn1c(=S)[nH]c2ccsc2c1=O)Nc1ccc2c(c1)OCCO2 | 3.9 | 4.4 | -7.5 | 2.5 | 4.1 | -1.3
COc1ccc(CNC(=O)COC(=O)/C=C/c2ccc(Cl)cc2)cc1 | 9.8 | 4.6 | -2.3 | -1.6 | 0.2 | 1.5
Cc1ccc2nc(-c3ccc(NC(=O)COC(=O)c4ccco4)cc3)sc2c1 | -12.0 | 15.9 | -12.9 | -11.0 | -5.5 | -2.2
O=C(NC(=S)Nc1cnc2ccccc2c1)c1ccccc1 | 9.3 | -1.4 | -7.0 | 0.6 | -3.4 | 3.0
N#CC(C(=O)C12CC3CC(CC(C3)C1)C2)c1nc2ccccc2[nH]1 (centres undefined) | -2.9 | 31.2* | 10.3 | 5.9 | 12.8 | 18.6
CC(C)N(C(=O)CSc1nc2ccccc2n1-c1ccccc1)C(C)C | -3.0 | -5.4 | -2.3 | 0.7 | 5.4 | 31.5*
CCOC(=O)C1=C(C)N=c2s/c(=C/c3ccco3)c(=O)n2C1c1cccc(OC)c1 (centres undefined) | x | x | 4.6 | -3.7 | x | 33.5*
Cc1ccc(NC(=O)CS(=O)CC(=O)Nc2ccccc2-c2ccc(C)o2)cc1 (centres undefined) | 3.6 | -5.4 | 35.5* | 4.3 | 18.3 | 5.4
Cc1[nH]c(N=Nc2ccccc2)nc1N=Nc1ccccc1 | 3.5 | -2.5 | 75.9* | 15.9 | 4.2 | 25.4*
O=C(N/N=C/c1cc([N+](=O)[O-])cc([N+](=O)[O-])c1O)/C(=C\c1cccs1)NC(=O)c1ccccc1 | 12.1 | 14.1 | 11.1 | 0.8 | 9.5 | 30.8*
CN(C(=O)c1cccc(NC(=O)Cc2ccc(NC(=O)C3CCCN(C(=O)C4CCC4)C3)cc2)c1)C1CCC1 (centres undefined) | 3.9 | 6.1 | x | x | 4.1 | x
Cc1[nH]c2ccccc2c1/C=N/NC(=O)c1ccccc1 | 4.4 | 4.7 | 0.8 | -1.7 | 5.3 | 8.1
COCCN(C(=O)c1ccccc1OC1CCN(S(C)(=O)=O)CC1)C(C)C | 9.0 | 1.3 | -3.6 | 2.1 | 2.1 | -1.6
O=C(COC(=O)Cc1ccc(Br)cc1)NC1CCCCC1 | 4.7 | 4.6 | 5.0 | 8.8 | 10.1 | 29.7*
N#CC1(NC(=O)Cn2ncc(Cl)c(Cl)c2=O)CCCCC1 | 0.4 | 8.4 | -3.7 | -0.2 | -1.4 | -6.7
Cc1ccccc1C(=O)N1CCN(c2ccc(NC(=O)CSc3ccc(Cl)cc3)cc2)CC1 | 4.3 | -1.2 | 5.3 | 1.5 | 31.5* | 17.8
CCCCCCn1c(=O)[nH]c2nc3cc(N)ccc3nc2c1=O | x | x | 30.1* | 6.9 | x | 11.5
CC(=O)c1ccc(S(=O)(=O)NCCC(=O)NC2CCN(Cc3ccccc3)CC2)cc1 | -2.7 | -0.3 | x | x | -4.1 | 2.0
